Our source for the NP40-soluble protein abundance values is the supplement of paper PMC6411743.

± gives the standard deviation of the averaged measurements. The full data set covers some 5,400 targets. This sample favours those with the largest changes.

UniProt O60870, sequence (O60870 whole entry): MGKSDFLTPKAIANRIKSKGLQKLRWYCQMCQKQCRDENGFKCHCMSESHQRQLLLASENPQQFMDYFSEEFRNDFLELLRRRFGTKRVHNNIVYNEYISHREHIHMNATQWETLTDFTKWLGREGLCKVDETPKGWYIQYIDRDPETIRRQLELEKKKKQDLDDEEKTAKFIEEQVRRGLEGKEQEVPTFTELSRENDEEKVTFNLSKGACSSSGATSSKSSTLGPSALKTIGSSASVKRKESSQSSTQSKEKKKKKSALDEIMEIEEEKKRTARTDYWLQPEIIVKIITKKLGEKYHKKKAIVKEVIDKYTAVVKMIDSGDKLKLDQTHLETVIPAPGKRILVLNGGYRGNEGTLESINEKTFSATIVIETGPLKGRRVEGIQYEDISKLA
UniProt O43760, sequence (O43760 whole entry): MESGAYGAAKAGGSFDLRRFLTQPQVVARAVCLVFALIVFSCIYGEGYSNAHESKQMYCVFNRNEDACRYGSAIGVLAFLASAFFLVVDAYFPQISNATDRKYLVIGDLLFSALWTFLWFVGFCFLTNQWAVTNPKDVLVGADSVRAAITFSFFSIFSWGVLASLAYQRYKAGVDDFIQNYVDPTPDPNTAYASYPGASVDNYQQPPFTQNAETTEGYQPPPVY
UniProt P20339, sequence (P20339 whole entry): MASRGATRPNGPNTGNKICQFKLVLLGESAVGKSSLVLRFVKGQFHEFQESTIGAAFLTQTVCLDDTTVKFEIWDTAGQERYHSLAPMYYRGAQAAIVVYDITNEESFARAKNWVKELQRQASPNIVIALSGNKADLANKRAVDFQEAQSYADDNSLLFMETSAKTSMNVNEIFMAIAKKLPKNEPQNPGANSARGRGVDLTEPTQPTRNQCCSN
UniProt P25705, sequence (P25705 whole entry): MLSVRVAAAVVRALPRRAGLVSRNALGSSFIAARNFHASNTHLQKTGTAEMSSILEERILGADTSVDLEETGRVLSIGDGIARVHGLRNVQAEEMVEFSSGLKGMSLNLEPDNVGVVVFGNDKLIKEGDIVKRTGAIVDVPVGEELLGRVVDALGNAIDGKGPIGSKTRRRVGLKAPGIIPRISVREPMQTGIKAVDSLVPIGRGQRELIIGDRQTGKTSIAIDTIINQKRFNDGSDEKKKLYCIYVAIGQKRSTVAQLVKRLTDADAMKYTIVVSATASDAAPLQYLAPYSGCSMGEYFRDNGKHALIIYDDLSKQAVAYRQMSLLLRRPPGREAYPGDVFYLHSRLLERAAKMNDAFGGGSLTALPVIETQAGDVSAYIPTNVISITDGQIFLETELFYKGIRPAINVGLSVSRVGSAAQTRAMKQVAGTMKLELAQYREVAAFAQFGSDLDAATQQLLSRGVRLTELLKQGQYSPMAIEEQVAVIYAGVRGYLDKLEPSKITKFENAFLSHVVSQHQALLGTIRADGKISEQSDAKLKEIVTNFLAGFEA
UniProt Q96SW2, sequence (Q96SW2 whole entry, one chain of several): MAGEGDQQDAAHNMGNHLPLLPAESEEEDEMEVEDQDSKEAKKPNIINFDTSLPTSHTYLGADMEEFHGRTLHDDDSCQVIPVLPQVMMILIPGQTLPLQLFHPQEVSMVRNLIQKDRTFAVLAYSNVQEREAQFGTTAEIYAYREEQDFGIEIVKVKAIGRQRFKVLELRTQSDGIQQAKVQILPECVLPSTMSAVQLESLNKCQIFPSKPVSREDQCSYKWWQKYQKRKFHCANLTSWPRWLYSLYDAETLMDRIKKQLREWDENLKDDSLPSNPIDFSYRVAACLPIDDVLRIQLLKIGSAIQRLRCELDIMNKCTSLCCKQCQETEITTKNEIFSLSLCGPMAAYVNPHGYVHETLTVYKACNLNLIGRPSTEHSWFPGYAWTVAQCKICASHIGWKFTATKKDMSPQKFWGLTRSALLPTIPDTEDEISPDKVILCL
UniProt P04150, sequence (P04150 whole entry): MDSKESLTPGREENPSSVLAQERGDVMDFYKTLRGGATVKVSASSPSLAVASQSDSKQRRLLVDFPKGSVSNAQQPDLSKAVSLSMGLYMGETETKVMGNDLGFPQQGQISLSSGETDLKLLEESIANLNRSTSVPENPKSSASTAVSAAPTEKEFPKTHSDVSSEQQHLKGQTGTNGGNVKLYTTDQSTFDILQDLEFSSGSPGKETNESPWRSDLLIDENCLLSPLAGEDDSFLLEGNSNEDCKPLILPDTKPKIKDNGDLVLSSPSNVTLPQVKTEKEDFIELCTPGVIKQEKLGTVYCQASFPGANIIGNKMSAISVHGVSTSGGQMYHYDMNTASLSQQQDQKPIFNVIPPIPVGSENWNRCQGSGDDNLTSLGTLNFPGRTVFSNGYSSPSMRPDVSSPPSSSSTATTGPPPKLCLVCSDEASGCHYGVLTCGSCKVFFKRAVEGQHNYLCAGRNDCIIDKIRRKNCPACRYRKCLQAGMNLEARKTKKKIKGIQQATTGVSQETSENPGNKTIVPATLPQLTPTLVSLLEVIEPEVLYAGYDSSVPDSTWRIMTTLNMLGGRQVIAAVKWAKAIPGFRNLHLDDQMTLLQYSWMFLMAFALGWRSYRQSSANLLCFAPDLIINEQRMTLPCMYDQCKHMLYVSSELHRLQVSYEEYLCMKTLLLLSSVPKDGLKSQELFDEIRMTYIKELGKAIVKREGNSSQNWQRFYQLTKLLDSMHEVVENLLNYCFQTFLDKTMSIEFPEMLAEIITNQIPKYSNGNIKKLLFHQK
UniProt O75828, sequence (O75828 whole entry): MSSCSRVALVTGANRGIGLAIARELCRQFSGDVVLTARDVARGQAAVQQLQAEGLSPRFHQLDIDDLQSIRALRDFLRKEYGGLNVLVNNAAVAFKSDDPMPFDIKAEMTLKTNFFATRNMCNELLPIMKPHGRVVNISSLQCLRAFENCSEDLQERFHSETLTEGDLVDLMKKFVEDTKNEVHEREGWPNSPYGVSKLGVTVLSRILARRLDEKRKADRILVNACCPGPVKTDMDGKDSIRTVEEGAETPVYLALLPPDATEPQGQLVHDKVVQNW
UniProt P09651, sequence (P09651 whole entry): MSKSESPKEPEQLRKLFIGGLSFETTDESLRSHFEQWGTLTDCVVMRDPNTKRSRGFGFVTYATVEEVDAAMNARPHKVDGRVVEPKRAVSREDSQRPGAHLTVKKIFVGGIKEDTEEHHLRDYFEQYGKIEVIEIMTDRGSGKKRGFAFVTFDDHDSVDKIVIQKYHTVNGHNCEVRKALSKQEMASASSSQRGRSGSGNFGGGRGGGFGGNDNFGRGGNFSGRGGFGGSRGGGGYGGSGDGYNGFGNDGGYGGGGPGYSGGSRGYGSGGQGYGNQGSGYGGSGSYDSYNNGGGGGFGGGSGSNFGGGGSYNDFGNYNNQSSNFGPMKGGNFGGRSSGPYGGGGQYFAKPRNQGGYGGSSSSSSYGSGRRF
UniProt P51114, sequence (P51114 whole entry): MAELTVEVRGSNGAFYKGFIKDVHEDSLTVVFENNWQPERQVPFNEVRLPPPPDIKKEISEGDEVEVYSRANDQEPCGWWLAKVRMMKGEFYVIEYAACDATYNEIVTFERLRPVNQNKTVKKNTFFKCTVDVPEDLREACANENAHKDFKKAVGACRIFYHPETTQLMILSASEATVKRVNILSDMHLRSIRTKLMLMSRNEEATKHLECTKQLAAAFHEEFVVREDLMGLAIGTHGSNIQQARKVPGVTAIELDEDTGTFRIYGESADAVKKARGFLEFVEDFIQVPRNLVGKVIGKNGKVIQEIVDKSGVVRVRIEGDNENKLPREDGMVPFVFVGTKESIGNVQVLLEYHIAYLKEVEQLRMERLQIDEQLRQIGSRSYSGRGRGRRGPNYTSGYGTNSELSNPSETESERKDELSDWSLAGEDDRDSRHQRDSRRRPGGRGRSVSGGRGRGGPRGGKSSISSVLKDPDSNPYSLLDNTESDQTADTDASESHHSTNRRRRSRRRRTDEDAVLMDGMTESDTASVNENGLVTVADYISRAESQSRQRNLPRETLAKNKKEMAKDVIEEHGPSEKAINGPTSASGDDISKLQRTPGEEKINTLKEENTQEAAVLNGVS
UniProt Q13227, sequence (Q13227 whole entry, one chain of several): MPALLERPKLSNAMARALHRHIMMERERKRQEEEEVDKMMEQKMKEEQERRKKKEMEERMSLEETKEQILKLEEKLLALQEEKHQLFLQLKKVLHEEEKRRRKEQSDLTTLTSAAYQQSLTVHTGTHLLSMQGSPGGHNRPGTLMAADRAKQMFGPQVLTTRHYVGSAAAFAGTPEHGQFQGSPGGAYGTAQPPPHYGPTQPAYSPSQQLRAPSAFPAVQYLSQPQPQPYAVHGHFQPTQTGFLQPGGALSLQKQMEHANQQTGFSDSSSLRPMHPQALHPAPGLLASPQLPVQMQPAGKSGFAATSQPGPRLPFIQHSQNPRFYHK
UniProt P12931, sequence (P12931 whole entry, looked up): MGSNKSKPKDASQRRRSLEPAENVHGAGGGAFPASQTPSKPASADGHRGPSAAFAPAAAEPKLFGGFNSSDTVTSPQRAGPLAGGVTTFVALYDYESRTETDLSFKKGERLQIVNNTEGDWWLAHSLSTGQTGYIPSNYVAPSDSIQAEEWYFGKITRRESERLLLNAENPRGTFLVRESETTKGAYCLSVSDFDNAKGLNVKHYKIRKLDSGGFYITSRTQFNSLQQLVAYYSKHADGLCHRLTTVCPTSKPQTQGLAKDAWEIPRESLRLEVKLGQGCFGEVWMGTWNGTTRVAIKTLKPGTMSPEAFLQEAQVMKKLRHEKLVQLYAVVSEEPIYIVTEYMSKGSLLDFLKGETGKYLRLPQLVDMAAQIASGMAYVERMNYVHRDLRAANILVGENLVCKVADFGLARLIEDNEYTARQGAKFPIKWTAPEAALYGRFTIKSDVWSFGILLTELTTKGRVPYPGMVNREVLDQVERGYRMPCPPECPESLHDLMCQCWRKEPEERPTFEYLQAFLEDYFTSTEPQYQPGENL
UniProt O43665, sequence (O43665 whole entry): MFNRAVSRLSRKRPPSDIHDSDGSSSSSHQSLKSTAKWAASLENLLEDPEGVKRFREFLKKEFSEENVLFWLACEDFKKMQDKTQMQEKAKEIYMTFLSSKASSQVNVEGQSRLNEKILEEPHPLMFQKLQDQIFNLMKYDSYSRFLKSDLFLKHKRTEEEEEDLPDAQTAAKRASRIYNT

Compound in the first test: Nc1nc2c(ncn2[C@@H]2O[C@H](COP(=O)(O)OP(=O)(O)OP(=O)(O)O)[C@@H](O)[C@H]2O)c(=O)[nH]1 [guanosine triphosphate]
As to the kind of experiment: NP40-soluble protein abundance relative to vehicle (solubility fold change) (ratio); higher = more soluble protein in presence of GTP. The following applies: concentration: 6mM. The method, boiled down:
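Values are fold changes against the detergent-processed vehicle, based on vsn-normalised intensities. Jurkat crude lysate was treated at eight concentrations from 0.1 to 10 mM (10 min at room temperature, then 3 min at 37 °C), solubilised with 0.8% NP40 and benzonase, ultracentrifuged and analysed by TMT-labelled LC-MS/MS over three independent experiments.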
For H2AFX (UniProt P16104), the NP40-soluble protein abundance turned out to be 1.48 ± 0.16.
Same read-out and setting: the result for UniProt P09651|P09651-2 reads 1.22 ± 0.089; that for UniProt O43760|O43760-2, 0.852 ± 0.11; that for “UniProt P04150|P04150-10|P04150-2|P04150-3|P04150-5|P04150-6|P04150-7|P04150-8|P04150-9|P04150-11|P04150-12|P04150-13”, 0.999 ± 0.055.
The same measure, in the same setting: the same measure for J3QT87|Q96SW2|Q96SW2-2 (UniProt Q96SW2): 1.04 ± 0.1; for UniProt P20339|P20339-2: 0.85 ± 0.024.
The same measure, in the same setting: the result for CBR3 (UniProt O75828) reads 0.936 ± 0.091; that for P0C0S5|Q71UI9 (UniProt Q71UI9+P0C0S5), 1.25 ± 0.094; that for “UniProt O95758-2|O95758-6|O95758|O95758-1|O95758-4|O95758-5|O95758-7”, 0.972 ± 0.05.
Turning to KIN (UniProt O60870), the NP40-soluble protein abundance is 0.908 ± 0.024.
Same read-out and setting: the result for UniProt P25705|P25705-2 reads 1.03 ± 0.11.

The same test, now with this note: concentration: 8mM.
For UniProt O43665|O43665-2|O43665-3, the NP40-soluble protein abundance was 0.79 ± 0.089.
On the same count and under the same terms, the result for UniProt O00567 reads 2.06 ± 0.14.
Same read-out and setting: the result for ARID1A (UniProt O14497) reads 1.16 ± 0.17.
The same measure, in the same setting: the same measure for J3QTA6|Q9BRQ6 (UniProt Q9BRQ6): 1.22 ± 0.12.
Consider AKR1A1 (UniProt P14550), for which the NP40-soluble protein abundance is 0.831 ± 0.088.
On the same count and under the same terms, the result for J3QQJ5|Q9Y2L5 (UniProt Q9Y2L5) reads 1.01 ± 0.12.
On the same count and under the same terms, the result for UniProt P17096|P17096-2 reads 1.55 ± 0.21; that for AK4 (UniProt P27144), 0.975 ± 0.16.
The same measure, in the same setting: the same measure for UniProt P12931|P12931-2: 0.894 ± 0.052.
In the case of UniProt O14776|O14776-2, the NP40-soluble protein abundance worked out at 1.05 ± 0.05.
For the target UniProt P17812, the NP40-soluble protein abundance was 0.864 ± 0.041.
With NUDT2 (UniProt P50583), the NP40-soluble protein abundance was determined as 1.48 ± 0.34.
The same measure, in the same setting: the same measure for CRKL (UniProt P46109): 0.923 ± 0.093; for “UniProt P11388|P11388-2|P11388-3|P11388-4”: 2.01 ± 0.18.
The same measure, in the same setting: the result for NUP62 (UniProt P37198) reads 1.08 ± 0.052; that for K7EPN2|P22830|P22830-2 (UniProt P22830), 0.928 ± 0.043.
The same measure, in the same setting: the result for UniProt O15111 reads 0.891 ± 0.013; that for UniProt O60508|Q5SRN1, 1.11 ± 0.013.
As for SLC16A7 (UniProt O60669), the NP40-soluble protein abundance was found to be 1.12 ± 0.089.
On the same count and under the same terms, the same measure for FXR1 (UniProt P51114): 2.16 ± 0.091; for “P15531-2|P22392-2|Q32Q12 (UniProt Q32Q12+P22392+P15531)”: 0.822 ± 0.06.
On the same count and under the same terms, the result for UniProt P54578|P54578-2 reads 0.895 ± 0.038.
Still for that read-out and setting: the same measure for M0R2S1|P62987 (UniProt P62987): 0.867 ± 0.12; for RPL21 (UniProt P46778): 0.72 ± 0.22.
As to “I3L3Y9|I3L4X7|Q13227|Q13227-2 (UniProt Q13227)”, the NP40-soluble protein abundance was determined as 1.03 ± 0.13.
The same measure, in the same setting: the result for PPT1 (UniProt P50897) reads 0.876 ± 0.059; that for URB1 (UniProt O60287), 2.18 ± 0.082.
Still for that read-out and setting: the result for H2AFX (UniProt P16104) reads 1.44 ± 0.13.
Still for that read-out and setting: the same measure for UniProt P09651|P09651-2: 1.3 ± 0.22; for UniProt O43760|O43760-2: 0.843 ± 0.15.
Turning to “UniProt P04150|P04150-10|P04150-2|P04150-3|P04150-5|P04150-6|P04150-7|P04150-8|P04150-9|P04150-11|P04150-12|P04150-13”, the NP40-soluble protein abundance worked out at 1.02 ± 0.046.
On the same count and under the same terms, the same measure for J3QT87|Q96SW2|Q96SW2-2 (UniProt Q96SW2): 0.946 ± 0.047.
Take UniProt P20339|P20339-2: the NP40-soluble protein abundance was 0.82 ± 0.13.
On the same count and under the same terms, the same measure for CBR3 (UniProt O75828): 1.08 ± 0.22; for P0C0S5|Q71UI9 (UniProt Q71UI9+P0C0S5): 1.25 ± 0.079.
Same read-out and setting: the result for “UniProt O95758-2|O95758-6|O95758|O95758-1|O95758-4|O95758-5|O95758-7” reads 0.959 ± 0.058; that for KIN (UniProt O60870), 0.9015 ± 0.007.
Same read-out and setting: the same measure for UniProt P25705|P25705-2: 1.01 ± 0.11.

The same test, now with this note: concentration: 10mM.
Turning to UniProt O43665|O43665-2|O43665-3, the NP40-soluble protein abundance came to 0.909 ± 0.14.
As to UniProt O00567, the NP40-soluble protein abundance worked out at 2.48 ± 0.13.
Still for that read-out and setting: the same measure for ARID1A (UniProt O14497): 1.13 ± 0.17.
The same measure, in the same setting: the same measure for J3QTA6|Q9BRQ6 (UniProt Q9BRQ6): 1.26 ± 0.21; for AKR1A1 (UniProt P14550): 0.825 ± 0.08; for J3QQJ5|Q9Y2L5 (UniProt Q9Y2L5): 0.981 ± 0.13.
Same read-out and setting: the same measure for UniProt P17096|P17096-2: 2.02 ± 0.076.
As to AK4 (UniProt P27144), the NP40-soluble protein abundance amounted to 0.983 ± 0.11.
UniProt P12931|P12931-2: the NP40-soluble protein abundance turned out to be 0.837 ± 0.074.
Same read-out and setting: the same measure for UniProt O14776|O14776-2: 1.04 ± 0.071; for UniProt P17812: 0.819 ± 0.086; for NUDT2 (UniProt P50583): 1.16 ± 0.26.
The same measure, in the same setting: the result for CRKL (UniProt P46109) reads 0.876 ± 0.086; that for “UniProt P11388|P11388-2|P11388-3|P11388-4”, 2.12 ± 0.15; that for NUP62 (UniProt P37198), 1.19 ± 0.047.
On the same count and under the same terms, the result for K7EPN2|P22830|P22830-2 (UniProt P22830) reads 0.885 ± 0.05; that for UniProt O15111, 0.887 ± 0.024.
As for UniProt O60508|Q5SRN1, the NP40-soluble protein abundance was found to be 1.08 ± 0.042.
The same measure, in the same setting: the result for SLC16A7 (UniProt O60669) reads 1.05 ± 0.16; that for FXR1 (UniProt P51114), 2.28 ± 0.13; that for “P15531-2|P22392-2|Q32Q12 (UniProt Q32Q12+P22392+P15531)”, 0.839 ± 0.025.
Turning to UniProt P54578|P54578-2, the NP40-soluble protein abundance was 0.876 ± 0.046.
For M0R2S1|P62987 (UniProt P62987), the NP40-soluble protein abundance was found to be 0.941 ± 0.11.
On the same count and under the same terms, the result for RPL21 (UniProt P46778) reads 0.971 ± 0.23; that for “I3L3Y9|I3L4X7|Q13227|Q13227-2 (UniProt Q13227)”, 1.08 ± 0.14.
On the same count and under the same terms, the result for PPT1 (UniProt P50897) reads 0.861 ± 0.099; that for URB1 (UniProt O60287), 2.34 ± 0.033.
Still for that read-out and setting: the result for H2AFX (UniProt P16104) reads 2.26 ± 0.46; that for UniProt P09651|P09651-2, 1.25 ± 0.16; that for UniProt O43760|O43760-2, 0.884 ± 0.091.
Turning to “UniProt P04150|P04150-10|P04150-2|P04150-3|P04150-5|P04150-6|P04150-7|P04150-8|P04150-9|P04150-11|P04150-12|P04150-13”, the NP40-soluble protein abundance came to 1.05 ± 0.069.
For the target J3QT87|Q96SW2|Q96SW2-2 (UniProt Q96SW2), the NP40-soluble protein abundance came to 0.931 ± 0.039.
With UniProt P20339|P20339-2, the NP40-soluble protein abundance amounted to 0.828 ± 0.14.
On the same count and under the same terms, the same measure for CBR3 (UniProt O75828): 1.09 ± 0.11; for P0C0S5|Q71UI9 (UniProt Q71UI9+P0C0S5): 1.57 ± 0.18; for “UniProt O95758-2|O95758-6|O95758|O95758-1|O95758-4|O95758-5|O95758-7”: 0.951 ± 0.038.
Still for that read-out and setting: the result for KIN (UniProt O60870) reads 0.885 ± 0.053; that for UniProt P25705|P25705-2, 0.995 ± 0.098.
